# Reference: PubChem BioAssay (Tox21)
# Several values for one entry are separate records, joined by “and”; a condition that tells them apart may be missing. Equal entries are not always repeated. Activity calls are given as the source filed them. Where a call stands in place of a potency, no number is given. Unless noted, the call rests on the fitted dose curve; in most records, active means well fitted curve in the direction sought with a large enough effect in the repeat runs; inconclusive means weak or mixed curves; inactive means no such curve, though single readings can be large; an effect the other way counts as inactive or inconclusive.
# Columns and labels:
# [1] = qHTS assay to identify small molecule antagonists of the thyroid receptor (TR) signaling pathway (AID 743065); further: nearly all actives have a fitted effect of over 55% in size; further: potency means the concentration at half of the fitted maximal effect
# Procedure, shortened: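 GH3.TRE-Luc rat pituitary cells (two TREs driving luciferase) were dosed with compound, then stimulated with 1 nM T3 (final) for 23.5 h at 37 C. ONE-Glo luminescence was the read-out, with CellTiter-Fluor fluorescence as the cytotoxicity counter-screen.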
# [2] = qHTS assay to identify small molecule antagonists of the estrogen receptor alpha (ER-alpha) signaling pathway using the BG1 cell line (AID 743080; calls by dose curve;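 further: BG1 cells stimulated with 17beta-estradiol alongside compound; nearly all actives have a fitted effect of over 25% in size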; further: potency means the concentration at half of the fitted maximal effect)
# Procedure, shortened: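 Luciferase inhibition measured with ONE-Glo after 30 min at RT in BG1Luc4E2 cells given test compounds and 17beta-estradiol for 21.5 h at 37 C; CellTiter-Fluor viability read in the same wells beforehand.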
# [3] = qHTS assay to identify small molecule antagonists of the estrogen receptor alpha (ER-alpha) signaling pathway using the BG1 cell line - cell viability counter screen (AID 743081);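 further: compound given together with 17beta-estradiol as the ER stimulus; nearly all actives have a fitted effect of over 45% in size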; further: potency means the concentration at half of the fitted maximal effect
# Aromatase (Homo sapiens) = Aromatase (Homo sapiens) (UniProt P11511); experiment: qHTS assay to identify aromatase inhibitors (AID 743083); further: nearly all actives have a fitted effect of over 55% in size; further: potency means the concentration at half of the fitted maximal effect
# Aromatase (Homo sapiens), sequence (P11511 whole entry, looked up): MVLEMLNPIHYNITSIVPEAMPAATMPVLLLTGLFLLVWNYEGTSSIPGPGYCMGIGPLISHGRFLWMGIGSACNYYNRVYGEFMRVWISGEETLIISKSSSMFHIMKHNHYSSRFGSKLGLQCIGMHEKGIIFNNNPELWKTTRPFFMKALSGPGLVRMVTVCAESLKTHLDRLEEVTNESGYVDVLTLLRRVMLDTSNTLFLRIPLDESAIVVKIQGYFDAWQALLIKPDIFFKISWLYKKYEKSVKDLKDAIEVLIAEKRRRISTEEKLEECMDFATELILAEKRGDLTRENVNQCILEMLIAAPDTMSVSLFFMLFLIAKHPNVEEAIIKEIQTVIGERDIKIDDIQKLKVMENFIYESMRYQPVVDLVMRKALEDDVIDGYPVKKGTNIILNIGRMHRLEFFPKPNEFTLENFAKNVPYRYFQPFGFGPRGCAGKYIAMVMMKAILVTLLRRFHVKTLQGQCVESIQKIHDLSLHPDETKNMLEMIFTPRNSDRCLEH
# [4] = qHTS assay to identify aromatase inhibitors - cell viability counter screen (AID 743084);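 further: cells stimulated with testosterone during compound exposure; nearly all actives have a fitted effect of over 55% in size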; further: potency means the concentration at half of the fitted maximal effect
# [5] = molecular target: Aryl hydrocarbon receptor (Homo sapiens) (UniProt P35869); experiment: qHTS assay to identify small molecule that activate the aryl hydrocarbon receptor (AhR) signaling pathway (AID 743085); further: nearly all actives have a fitted effect of over 15% in size; further: potency means the concentration at half of the fitted maximal effect;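 on activation: HG2L7.5c1 human HepG2 liver cells with stably integrated DRE-driven firefly reporter; series mostly up to about 70 µM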
# Aryl hydrocarbon receptor (Homo sapiens), sequence (P35869 whole entry, looked up): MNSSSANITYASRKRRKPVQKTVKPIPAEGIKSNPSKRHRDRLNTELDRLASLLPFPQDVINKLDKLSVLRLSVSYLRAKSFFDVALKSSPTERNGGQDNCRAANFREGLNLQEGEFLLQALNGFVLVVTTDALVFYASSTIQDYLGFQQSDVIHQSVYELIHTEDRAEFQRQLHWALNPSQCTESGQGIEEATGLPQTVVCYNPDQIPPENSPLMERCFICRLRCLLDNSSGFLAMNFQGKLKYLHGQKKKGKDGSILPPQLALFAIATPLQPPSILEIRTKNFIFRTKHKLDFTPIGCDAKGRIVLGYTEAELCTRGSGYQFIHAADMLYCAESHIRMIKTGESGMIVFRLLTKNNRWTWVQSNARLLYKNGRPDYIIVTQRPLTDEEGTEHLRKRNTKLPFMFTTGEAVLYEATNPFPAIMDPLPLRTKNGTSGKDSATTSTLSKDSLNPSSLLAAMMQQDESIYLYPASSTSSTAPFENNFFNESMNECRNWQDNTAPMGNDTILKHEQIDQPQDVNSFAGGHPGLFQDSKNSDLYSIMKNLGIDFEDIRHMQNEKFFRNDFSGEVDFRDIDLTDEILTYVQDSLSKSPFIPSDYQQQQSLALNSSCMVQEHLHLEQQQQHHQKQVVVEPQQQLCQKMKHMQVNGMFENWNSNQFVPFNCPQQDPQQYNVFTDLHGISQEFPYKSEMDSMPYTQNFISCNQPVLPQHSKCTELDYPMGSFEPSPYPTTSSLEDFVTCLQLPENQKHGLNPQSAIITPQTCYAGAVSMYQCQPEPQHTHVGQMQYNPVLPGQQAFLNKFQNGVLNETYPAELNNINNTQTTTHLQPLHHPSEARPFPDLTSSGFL
# Procedure, shortened: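 HepG2 cells stably carrying a 20-DRE firefly luciferase reporter (HG2L7.5c1) treated with compound for 24 hr at 37C. Luciferase read by ONE-Glo luminescence, with CellTiter-Fluor viability read first.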
# [6] = qHTS assay to identify small molecule that activate the aryl hydrocarbon receptor (AhR) signaling pathway - cell viability counter screen (AID 743086); further: nearly all actives have a fitted effect of over 45% in size; further: potency means the concentration at half of the fitted maximal effect
# Procedure, shortened: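 HepG2-AhR-luc (HG2L7.5c1) cells, 4000/well, treated 24 h at 37 C with compound; viability measured as CellTiter-Fluor fluorescence after 30 min in the same wells as the luciferase read.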
# [7] = qHTS assay for small molecule agonists of the antioxidant response element (ARE) signaling pathway - cell viability counter screen (AID 743203; calls by dose curve; further: nearly all actives have a fitted effect of over 55% in size; further: potency means the concentration at half of the fitted maximal effect)
# Procedure, shortened: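 Following 16 hrs of compound treatment at 37C, HepG2 cells with an ARE-controlled beta-lactamase gene were lysed with CellTiter-Glo. Luminescence was read after 30 min at room temperature.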
# [8] = qHTS assay for small molecule activators of the heat shock response signaling pathway - cell viability counter screen (AID 743209); further: nearly all actives have a fitted effect of over 50% in size; further: potency means the concentration at half of the fitted maximal effect
# Procedure, shortened: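 Readout: CellTiter-Glo luminescence, 30 min at room temperature. System: HSE-bla HeLa cells, 1500/well, plated overnight. Treatment: compounds in DMSO, 5 h at 37 C.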
# [9] = system: thyroid hormone receptor (rat, GH3 cells); experiment: qHTS assay to identify small molecule agonists of the thyroid receptor (TR) signaling pathway (AID 743066; calls by dose curve)
# [10] = qHTS assay to identify small molecule antagonists of the estrogen receptor alpha (ER-alpha) signaling pathway - cell viability counter screen (AID 743074; calls by dose curve;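 further: HEK293 cells carrying ER-alpha-UAS-bla reporter stimulated with 17beta-estradiol; nearly all actives have a fitted effect of over 45% in size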)
# [11] = qHTS assay to identify small molecule antagonists of the peroxisome proliferator-activated receptor gamma (PPARg) signaling pathway - cell viability counter screen (AID 743194); details: Potency: co-treated with 50 nM rosiglitazone unless noted; further: nearly all actives have a fitted effect of over 55% in size; further: potency means the concentration at half of the fitted maximal effect
# Procedure, shortened: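 Cytotoxicity counter screen in PPARg-bla HEK293H cells, same wells as reporter assay. Compounds plus 50 nM rosiglitazone (final) for 17 h at 37 C, then viability read by CellTiter-Glo luminescence.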
# [12] = molecular target: Estrogen receptor (Homo sapiens) (UniProt P03372); experiment: qHTS assay to identify small molecule agonists of the estrogen receptor alpha (ER-alpha) signaling pathway (AID 743075; calls by dose curve;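 further: HEK293 GripTite cells with ER-alpha and UAS-driven beta-lactamase reporter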; further: potency means the concentration at half of the fitted maximal effect)
# Estrogen receptor (Homo sapiens), sequence (P03372 whole entry, looked up): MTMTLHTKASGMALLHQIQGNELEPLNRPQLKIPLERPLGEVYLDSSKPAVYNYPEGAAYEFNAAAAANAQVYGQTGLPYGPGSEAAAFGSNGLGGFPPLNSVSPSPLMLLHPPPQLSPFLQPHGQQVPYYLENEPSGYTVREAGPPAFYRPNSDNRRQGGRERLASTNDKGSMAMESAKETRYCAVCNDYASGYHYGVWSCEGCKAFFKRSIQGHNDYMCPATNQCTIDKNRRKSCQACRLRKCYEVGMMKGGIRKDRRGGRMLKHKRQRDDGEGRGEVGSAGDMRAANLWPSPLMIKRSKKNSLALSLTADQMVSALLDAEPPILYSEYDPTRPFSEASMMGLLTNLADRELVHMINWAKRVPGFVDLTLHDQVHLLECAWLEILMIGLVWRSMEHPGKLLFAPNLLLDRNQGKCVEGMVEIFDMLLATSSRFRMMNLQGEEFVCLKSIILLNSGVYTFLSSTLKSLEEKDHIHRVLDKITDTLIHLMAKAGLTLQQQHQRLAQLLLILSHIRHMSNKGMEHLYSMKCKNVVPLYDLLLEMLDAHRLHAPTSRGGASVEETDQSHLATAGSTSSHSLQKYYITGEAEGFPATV
# [13] = molecular target: Estrogen receptor (Homo sapiens) (UniProt P03372); experiment: qHTS assay to identify small molecule agonists of the estrogen receptor alpha (ER-alpha) signaling pathway using the BG1 cell line (AID 743079); further: nearly all actives have a fitted effect of over 20% in size; further: potency means the concentration at half of the fitted maximal effect
# [14] = molecular target: Estrogen receptor (Homo sapiens) (UniProt P03372); experiment: qHTS assay to identify small molecule antagonists of the estrogen receptor alpha (ER-alpha) signaling pathway (AID 743069; active means well fitted curve in the direction sought with a large enough effect in the signal ratio in the repeat runs, not every such curve was filed as active; inconclusive means weak or mixed curves, or effect the other way; inactive means no such curve, though single readings can be large or run the other way; the % refers to the signal ratio; further: potency means the concentration at half of the fitted maximal effect)
# Procedure, shortened: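 Reporter cells (ER-alpha-bla, HEK293 background) are conditioned overnight in stripped-serum medium (2% charcoal-stripped FBS). Compound and 17beta-estradiol exposure runs 18 hr at 37C, 5% CO2.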
# [15] = qHTS assay for small molecule agonists of the antioxidant response element (ARE) signaling pathway (AID 743202; active means well fitted activation curve with a large enough effect in the signal ratio in the repeat runs, not every such curve was filed as active; inconclusive means weak or mixed curves, or effect the other way; inactive means no such curve, though single readings can be large or run the other way; the % refers to the signal ratio; further: potency means the concentration at half of the fitted maximal effect)
# Procedure, shortened: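 Agonist mode reporter screen: HepG2 cells with ARE-controlled beta-lactamase are incubated with test compounds for 16 h at 37 C, and beta-lactamase activity is measured as fluorescence of cleaved B/G FRET substrate.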
# [16] = qHTS assay for small molecule activators of the heat shock response signaling pathway (AID 743210; active means well fitted activation curve with a large enough effect in the signal ratio in the repeat runs, with a control signal flat, not every such curve was filed as active; inconclusive means weak or mixed curves; the % refers to the signal ratio;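 further: HeLa cells with beta-lactamase reporter driven by heat shock elements; series mostly up to about 63 µM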)
# Procedure, shortened: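 Quantitative high-throughput format using an engineered HeLa line in which heat shock response elements drive beta-lactamase; after 5 h with compound, cells received a B/G FRET substrate and fluorescence was read.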
# [17] = molecular target: Peroxisome proliferator-activated receptor gamma (Homo sapiens) (UniProt P37231); experiment: qHTS assay to identify small molecule agonists of the peroxisome proliferator-activated receptor gamma (PPARg) signaling pathway (AID 743094; active means well fitted activation curve with a large enough effect in the signal ratio in the repeat runs, not every such curve was filed as active; inconclusive means weak or mixed curves, or effect the other way; inactive means no such curve, though single readings can be large or run the other way; the % refers to the signal ratio; further: potency means the concentration at half of the fitted maximal effect)
# Peroxisome proliferator-activated receptor gamma (Homo sapiens), sequence (P37231 whole entry, looked up): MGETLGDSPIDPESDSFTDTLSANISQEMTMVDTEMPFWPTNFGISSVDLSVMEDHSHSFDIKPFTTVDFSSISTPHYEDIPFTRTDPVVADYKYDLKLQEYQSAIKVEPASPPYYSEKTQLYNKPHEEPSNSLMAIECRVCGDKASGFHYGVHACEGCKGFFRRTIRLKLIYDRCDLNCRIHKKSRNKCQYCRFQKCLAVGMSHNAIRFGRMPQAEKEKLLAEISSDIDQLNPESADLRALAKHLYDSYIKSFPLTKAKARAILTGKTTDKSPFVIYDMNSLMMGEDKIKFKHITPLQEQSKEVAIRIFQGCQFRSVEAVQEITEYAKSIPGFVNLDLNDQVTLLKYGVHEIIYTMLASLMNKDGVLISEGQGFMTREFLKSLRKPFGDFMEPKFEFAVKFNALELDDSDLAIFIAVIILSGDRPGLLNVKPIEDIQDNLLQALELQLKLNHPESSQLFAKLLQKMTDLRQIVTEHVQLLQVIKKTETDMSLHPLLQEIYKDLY
# Procedure, shortened: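 Compounds dissolved in DMSO were added to PPARg UAS-bla HEK293H cells for 17 h at 37C, and reporter expression was quantified by fluorescence intensity after 1 h with LiveBLAzer B/G FRET substrate.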
# [18] = molecular target: Peroxisome proliferator-activated receptor gamma (Homo sapiens) (UniProt P37231); experiment: qHTS assay to identify small molecule antagonists of the peroxisome proliferator-activated receptor gamma (PPARg) signaling pathway (AID 743191; calls by dose curve; further: series mostly up to about 63 µM; nearly all actives have a fitted effect of over 30% in size)
# Procedure, shortened: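 GeneBLAzer PPARg UAS-bla HEK293H cells, 5 h post-plating, exposed to compounds 17 h at 37C. LiveBLAzer B/G FRET substrate added for 1 h at room temperature; beta-lactamase reporter read by fluorescence intensity.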
smiles,measurement,setting,value
CCc1nn(C)c(C(=O)NCc2ccc(C(C)(C)C)cc2)c1Cl,Potency,[1],0.77 µM (active)
same,Potency,[2],0.0243 µM (active)
same,Potency,[3],30.6 µM (active)
same,Potency,Aromatase (Homo sapiens),61.1 µM (active)
same,Potency,[4],61.1 µM (active)
same,Potency,[5],inactive
same,Potency,[6],inactive
same,Potency,[7],24.3 µM (active)
same,Potency,[8],54.9 µM (active)
CC(C)(O)c1cnn2c(-c3ccc(F)c(-c4c(F)cccc4C#N)c3)cnc2n1,outcome,[9],inactive
same,Potency,[10],inactive
same,Potency,[3],inactive
same,Potency,Aromatase (Homo sapiens),54.5 µM (active)
same,Potency,[4],inactive
same,Potency,[5],inactive
same,Potency,[6],inactive
same,Potency,[11],inactive
same,Potency,[7],inactive
same,Potency,[8],inactive
CC1(C)CC/C(=C/c2ccc(Cl)cc2)C1(O)Cn1cncn1 (configuration not stated),Potency,[1],54.2 µM (active)
same,outcome,[9],inactive
same,Potency,[10],inactive
same,Potency,[12],inactive
same,Potency,[13],inactive
same,Potency,[2],inactive
same,Potency,Aromatase (Homo sapiens),inactive
same,Potency,[4],inactive
same,Potency,[5],8.6 µM (active)
same,Potency,[6],inactive
same,Potency,[11],inactive
CC1(c2ccc(Oc3ccccc3)cc2)OC(=O)N(Nc2ccccc2)C1=O (configuration not stated),Potency,[1],1.94 µM (active)
same,Potency,[14],17.5 µM [inconclusive] (active)
same,Potency,[10],inactive
same,Potency,[2],21.8 µM (active)
same,Potency,Aromatase (Homo sapiens),61.5 µM (active)
same,Potency,[5],inactive
same,Potency,[6],inactive
same,Potency,[11],8.76 µM (active)
same,Potency,[15],0.615 µM (active)
same,Potency,[7],24.5 µM (active)
same,Potency,[8],34.9 µM (active)
CCCN(CC)CC1COC2(CCC(C(C)(C)C)CC2)O1 (configuration not stated),outcome,[9],inactive
same,Potency,[10],inactive
same,Potency,[12],inactive
same,Potency,[13],inactive
same,Potency,[2],inactive
same,Potency,[3],inactive
same,Potency,Aromatase (Homo sapiens),inactive
same,Potency,[4],inactive
same,Potency,[5],inactive
same,Potency,[6],inactive
same,Potency,[11],inactive
same,Potency,[7],inactive
same,Potency,[8],inactive
same,Potency,[16],inactive
CCC(C)c1cc([N+](=O)[O-])cc([N+](=O)[O-])c1OC(=O)C=C(C)C (configuration not stated),Potency,[1],21.7 µM (active)
same,outcome,[9],inactive
same,Potency,[10],inactive
same,Potency,[3],inactive
same,Potency,Aromatase (Homo sapiens),48.6 µM (active)
same,Potency,[4],24.3 µM (active)
same,Potency,[5],inactive
same,Potency,[7],27.3 µM (active)
same,Potency,[8],inactive
Fc1ccc(Oc2ccnc3cc(Cl)cc(Cl)c23)cc1,Potency,[1],68.6 µM (active)
same,Potency,[10],inactive
same,Potency,[12],inactive
same,Potency,[13],inactive
same,Potency,[3],inactive
same,Potency,Aromatase (Homo sapiens),inactive
same,Potency,[4],inactive
same,Potency,[6],inactive
same,Potency,[17],43.6 µM (active)
same,Potency,[18],inactive
same,Potency,[15],12.2 µM (active)
O=[N+]([O-])c1c2ccccc2cc2ccccc12,outcome,[9],inactive
same,Potency,[13],42.9 µM (active)
same,Potency,Aromatase (Homo sapiens),inactive
same,Potency,[4],inactive
same,Potency,[5],15.8 µM (active)
same,Potency,[6],inactive
same,Potency,[15],21.4 µM (active)
same,Potency,[8],inactive
CCCSP(=O)(OCC)SCCC,Potency,[1],inactive
same,outcome,[9],inactive
same,Potency,[3],inactive
same,Potency,Aromatase (Homo sapiens),inactive
same,Potency,[5],inactive
same,Potency,[6],inactive
same,Potency,[8],inactive
same,Potency,[16],inactive
Oc1c(Br)c(Br)c(Br)c(Br)c1Br,Potency,[12],inactive
same,Potency,[3],inactive
same,Potency,[6],inactive
same,Potency,[11],49.3 µM (active)
same,Potency,[7],24.5 µM (active)
same,Potency,[8],inactive
Clc1ccc(CO/N=C(\Cn2ccnc2)c2ccc(Cl)cc2Cl)c(Cl)c1,Potency,[2],11.9 µM (active)
same,Potency,[3],inactive
same,Potency,Aromatase (Homo sapiens),2.66 µM (active)
same,Potency,[4],inactive
same,Potency,[6],inactive
same,Potency,[17],inactive
same,Potency,[8],23.7 µM (active)
O=[N+]([O-])O.O=[N+]([O-])O.[Cd],Potency,[10],inactive
same,Potency,Aromatase (Homo sapiens),inactive
same,Potency,[5],inactive
same,Potency,[6],1.93 µM (active)
same,Potency,[11],0.155 µM (active)
same,Potency,[7],0.611 µM (active)
same,Potency,[8],inactive
CC(=O)[O-].[Tl+],outcome,[9],inactive
same,Potency,[3],inactive
same,Potency,Aromatase (Homo sapiens),61.5 µM (active)
same,Potency,[4],inactive
same,Potency,[5],inactive
same,Potency,[6],inactive
same,Potency,[8],inactive
O=C1NCN(c2ccccc2)C12CCN(CC1COc3ccccc3O1)CC2 (configuration not stated),outcome,[9],inactive
same,Potency,[14],inactive
same,Potency,[10],inactive
same,Potency,[12],inactive
same,Potency,[2],inactive
same,Potency,[3],inactive
same,Potency,Aromatase (Homo sapiens),inactive
same,Potency,[4],inactive
same,Potency,[5],inactive
same,Potency,[6],inactive
same,Potency,[17],inactive
same,Potency,[15],inactive
same,Potency,[7],inactive
same,Potency,[8],inactive
same,Potency,[16],inactive
N#CNC#N,Potency,[1],inactive
same,outcome,[9],inactive
same,Potency,[3],inactive
same,Potency,Aromatase (Homo sapiens),inactive
same,Potency,[4],inactive
same,Potency,[5],inactive
same,Potency,[6],inactive
same,Potency,[17],inactive
same,Potency,[18],inactive
same,Potency,[15],inactive
same,Potency,[7],inactive
same,Potency,[8],inactive
same,Potency,[16],inactive
Oc1cc(Cl)c(Cl)c(Cl)c1,Potency,[12],41.4 µM [activator] (active)
same,Potency,[2],inactive
same,Potency,[3],inactive
same,Potency,[5],inactive
same,Potency,[6],inactive
O=C/C(Cl)=C(/Cl)C(=O)O,Potency,[1],68.6 µM (active)
same,outcome,[9],inactive
same,Potency,[12],inactive
same,Potency,[13],inactive
same,Potency,[2],inactive
same,Potency,[3],inactive
same,Potency,[5],inactive
same,Potency,[6],inactive
same,Potency,[11],inactive
same,Potency,[15],38.5 µM (active) and 27.3 µM (active)
same,Potency,[7],inactive
same,Potency,[8],38.9 µM (active)
O=[N+]([O-])c1cc([N+](=O)[O-])c2ccccc2c1,Potency,[1],inactive
same,outcome,[9],inactive
same,Potency,[5],16.3 µM (active)
same,Potency,[6],inactive
Cc1cc(SCc2sc(-c3ccc(C(F)(F)F)c(F)c3)nc2C)ccc1OCC(=O)O,Potency,[1],61.1 µM (active)
same,outcome,[9],inactive
same,Potency,[12],inactive
same,Potency,[13],inactive
same,Potency,[2],inactive
same,Potency,[3],inactive
same,Potency,[5],inactive
same,Potency,[6],inactive
same,Potency,[17],2.45 µM (active)
same,Potency,[11],49 µM (active)
